Screening data from PubChem BioAssay.
HCMV antiviral: inhibitors of human cytomegalovirus; activity change, negative = inhibition, % at 57.5 µM; HFF cells, HCMV-luciferase reporter, 72 h; stronger effect = lower value; actives 4.5% (n = 410,000); AID 1259415; in the data active = activity change below about -60%; inconclusive = no clear call, values can overlap the other calls; inactive = above about -39%
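Screen run at 2 compound doses on HFFs infected with reporter HCMV, MOI 1 PFU/cell. Luciferase activity from cell lysates at 72 h post infection gave inhibition relative to buffer-only and Salinomycin wells.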
Pf growth 96h: P. falciparum growth inhibition at 96 hour, primary screen for plastid delayed-death inhibitors | AID 504834 | P. falciparum luciferase reporter growth, 96 h | actives 6.9% (n = 320,000) | Potency, µM (series often up to 28.7 µM), for inactives: at the top dose activity change, negative = inhibition, hits mostly inhibitors; also: potency is read from the fitted curve at half-maximal effect
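Two-generation exposure (96 h) targets delayed-death phenotype. Reporter parasites carrying integrated firefly luciferase, in red cells at 2% hematocrit and 0.05% parasitemia final, kept at 37 C, 5% CO2; luminescence loss indicates inhibition.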
Giardia FBPA inh: inhibitors of Giardia lamblia fructose-1,6-bisphosphate aldolase | AID 2451 | Potency, µM (doses to about 59.6 µM), inactives show at the highest dose activity, negative = inhibition, usual class: inhibitors | A8B2U2 | purified Giardia FBPA | actives 0.71% (n = 290,000); also: potency is read from the fitted curve at half-maximal effect; nearly all actives have a fitted effect of over 55% in size
Target sequence (A8B2U2 whole entry, looked up): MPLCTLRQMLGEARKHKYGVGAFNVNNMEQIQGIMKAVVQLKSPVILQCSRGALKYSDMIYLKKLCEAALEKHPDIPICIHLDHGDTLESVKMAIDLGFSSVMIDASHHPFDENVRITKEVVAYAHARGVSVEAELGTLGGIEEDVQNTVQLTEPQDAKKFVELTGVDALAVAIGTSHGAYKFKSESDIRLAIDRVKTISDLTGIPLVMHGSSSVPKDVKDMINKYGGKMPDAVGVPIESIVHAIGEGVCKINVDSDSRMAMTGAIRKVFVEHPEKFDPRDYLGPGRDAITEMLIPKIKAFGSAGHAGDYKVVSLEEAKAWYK
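Giardia FBPA (40 nM reagent) was preincubated 10 min at RT with compound (up to 57.5 uM final), then substrate plus GAPDH/TPI/NAD/arsenate coupling system with diaphorase/resazurin was added; resorufin fluorescence (525/598 nm) was read after 20 min.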
Sm TGR block: inhibitors of Schistosoma mansoni thioredoxin glutathione reductase. Q962Y6. actives 3% (n = 360,000). purified TGR, DTNB reduction, TNB absorbance 405 nm. Potency, µM (highest dose often 114 µM), without a hit: top-dose activity change, negative = inhibition, most hits filed as inhibitors. AID 485364; also: potency is read from the fitted curve at half-maximal effect; nearly all actives have a fitted effect of over 60% in size
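TGR 20 nM + NADPH 100 uM (dispensed conc.), cpd preinc 15 min RT; start with NADPH (500 uM addition) then DTNB (15 mM addition). Kinetic TNB absorbance, 405 nm filter. Four-parameter Hill fit across titration.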
Pf growth 48h: P. falciparum growth inhibition at 48 hours (one generation) | actives 5.9% (n = 310,000) | Potency, µM (doses to about 28.7 µM), without a hit: at the top dose activity change, negative = inhibition, hits mostly inhibitors | P. falciparum luciferase growth in erythrocytes, 48 h; also: potency is read from the fitted curve at half-maximal effect
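Read-out is firefly luciferase luminescence from an integrated reporter in P. falciparum, so falling signal marks reduced parasite growth. Infected erythrocytes were at 2% hematocrit and 0.1% parasitemia (final) in Albumax-supplemented RPMI 1640.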
The depositor's hits bear a star; ? = inconclusive; · = not tested or not shown; [ ] = remark or other dose. Compounds with a hit are over-represented: about 14% of the library has one in this group of screens. Unless noted, calls follow the shape of the dose curve; as a rule, active = well fitted curve in the direction sought with a large enough effect; inconclusive = small, poorly fitted or top-dose-only effect, or another doubt; inactive = no such curve, though single readings can be large; an effect the other way counts as inactive or inconclusive. % is scaled to controls: 0 for no effect and ±100 for the full control effect.

SMILES | HCMV antiviral | Pf growth 96h | Giardia FBPA inh | Sm TGR block | Pf growth 48h
O=C(C1=C[C@H](C2CCCCC2)C[C@H](OCc2ccc(CO)cc2)O1)N1CCOCC1 | ? | ? | 9.4% | -1.7% | -6.7%
COc1ccc(CNc2nc3ccccc3n2C)c(O)c1 | 85.0 | -6.7% | 0.1% | 0.8% | 0.0%
CC(C)Nc1ccc(-c2nc(-c3ccccn3)no2)cc1[N+](=O)[O-] | 39.4 | · | · | -2.2% | ·
OC(c1cccc(Cl)c1)c1nc(/C=C/c2ccc(C(F)(F)F)cc2)cs1 (centres undefined) | -0.7 | · | · | · | ·
COCCNC(=O)c1cn(C)c(=O)c2cc(OC)c(OC)cc12 | 30.9 | 8.28µM* | -8.5% | -5.5% | 12.6%
Cc1cc2c(C)nc3ccccc3c2o1 | -22.3 | 3.4% | 1.3% | 0.0% | 34.8%
COc1cccc(CN2C(=O)C3(C(C#N)=C(N)OC4=C3C(=O)CCC4)c3ccccc32)c1 (centres undefined) | -16.4 | 8.8% | -3.1% | -4.5% | 4.15µM*
CC(C)(C)c1cc(C(F)(F)F)n2ncc(-c3ccccc3)c2n1 | -21.7 | ? | -2.9% | 4.2% | 36.4%[5.75 µM]
Cc1ccc2c(c1)C1CN(C)CCC1N2S(=O)(=O)c1cc(C(F)(F)F)ccc1Cl (centres undefined) | -24.6 | -120.2% | · | -1.0% | 9.28µM*
CCCCCC(=O)N1CCN(c2ccc(C(C)=O)cc2F)CC1 | 12.0 | 7.38µM* | 1.2% | -25.7% | 7.9%
Cc1ccc(S(=O)(=O)N(CC(=O)Nc2ccc3c(c2)OCO3)c2ccc(C)c(Cl)c2)cc1 | -28.5 | · | · | 3.3% | ·
C[C@@H]1CN([C@@H](C)CO)S(=O)(=O)c2ccc(Br)cc2O[C@H]1CN(C)C(=O)c1ccccc1 | -21.9 | · | · | · | ·
Cc1ccc(C)n1C1C(=O)N(Cc2ccc(C(F)(F)F)cc2)c2ccc(Cl)cc21 (centres undefined) | -3.5 | · | · | · | ·
Cc1ccc(C(=O)O)cc1NC(=O)Nc1cccc2ccccc12 | 0.9 | 2.62µM* | · | 0.0% | 33.2%
COc1ccccc1NS(=O)(=O)c1cc(C(=O)NCCN2CCOCC2)ccc1Cl | 1.5 | 10.4µM* | -4.4% | 0.0% | 7.8%
O=C(NCc1ccc(Cl)cc1)C1CCN(c2nn3cc(-c4ccc(F)cc4)nc3s2)CC1 | ? | · | · | -1.2% | ·
CCC1CC=CC2C1C(=O)N(Cc1ccccc1)C2c1ccc(C(F)(F)F)cc1 (centres undefined) | · | · | -8.0% | · | ·
Cc1onc(-c2c(Cl)cccc2Cl)c1C(=O)NNc1ccccc1 | -10.3 | 0.6% | 0.4% | 50.1µM* | 6.7%
O=C(Nc1ccc(Oc2ccc(C(=O)O)c(C(=O)O)c2)cc1)c1cccs1 | 17.1 | 2.08µM* | 17.7% | -3.2% | 6.5%
CO[C@@]12C[C@@H](COC(=O)c3cncc(Br)c3)CN(C)[C@H]1Cc1cn(C)c3cccc2c13 | · | · | -3.9% | · | ·
O=C(NC1CCN(S(=O)(=O)c2cccc(Cl)c2)CC1)C1CCCCC1 | -10.8 | -2.4% | 1.1% | -9.4% | 2.9%
O=C(CN1CCC(C(O)(c2ccccc2)c2ccccc2)CC1)Nc1ccccc1 | -27.3 | ? | 2.0% | 1.1% | 10.4µM*
O=C(Nc1ccccc1)Nc1cc(OCC(F)(F)F)cc(OCC(F)(F)F)c1 | -100.1* | 3.29µM* | -11.2% | 2.9% | 2.62µM*
COc1ccc(NC(=O)Cn2c(=O)n(-c3ccc(CC(=O)NCC4CCCO4)cc3)c(=O)c3ccccc32)c(OC)c1 (centres undefined) | 3.5 | · | · | -2.2% | ·
CCN1C(=O)[C@@H]2[C@@H](c3ccc(SC4CCCCC4)cc3)N3CCCC[C@@]3(C(=O)OC)[C@@H]2C1=O | 7.9 | 11.7µM* | · | ? | ?
SMILES | HCMV antiviral | Pf growth 96h | Giardia FBPA inh | Sm TGR block | Pf growth 48h
COc1ccccc1NC(=S)NC1CCC(CC2CCC(NC(=S)Nc3ccccc3OC)CC2)CC1 (centres undefined) | ? | 8.28µM* | -4.4% | -2.3% | 11.7µM*
Nc1ccc(C(=O)N2CCCC2)cc1CS(=O)(=O)c1ccc(Cl)cc1 | -24.2 | 7.8% | 7.2% | 0.7% | 0.0%
COc1ccccc1N1CCN(C(=O)c2cccc(N3C(=O)NC4CC3(C)Oc3ccccc34)c2)CC1 (centres undefined) | -3.7 | 0.9% | 0.1%[12.9 µM] | 3.3% | 11.7µM*
Cc1cc(-c2ccc(N=Nc3c(S(=O)(=O)O)cc4cc(S(=O)(=O)O)cc(N)c4c3O)c(C)c2)ccc1N=Nc1c(S(=O)(=O)O)cc2cc(S(=O)(=O)O)cc(N)c2c1O | · | 9.53µM* | · | -9.2% | 6.57µM*
O=C(NC(NNc1ccc([N+](=O)[O-])cc1)(C(F)(F)F)C(F)(F)F)c1ccc(F)cc1 | 14.8 | 14.5% | -10.5% | 31.6µM* | 0.1%
Cc1ccc2nc(-c3ccccc3)cc(C(=O)N3CCN(c4ccccc4O)CC3)c2c1 | 8.1 | ? | · | -20.3% | 10.4µM*
